DAX1 inh-1: inhibits human nuclear receptor DAX1; actives 0.99% (n = 340,000); P51843; HEK293 Gal4-DAX1 luciferase reporter, luminescence; inhibition, % at 6.75 µM;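 active = inhibition above the mean over all tested compounds plus 3 SD, cut at about 4.2% in these data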;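 note: inhibition shows as a rise in luminescence from relieved DAX1 repression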
Target sequence (P51843 207-470 limits assumed): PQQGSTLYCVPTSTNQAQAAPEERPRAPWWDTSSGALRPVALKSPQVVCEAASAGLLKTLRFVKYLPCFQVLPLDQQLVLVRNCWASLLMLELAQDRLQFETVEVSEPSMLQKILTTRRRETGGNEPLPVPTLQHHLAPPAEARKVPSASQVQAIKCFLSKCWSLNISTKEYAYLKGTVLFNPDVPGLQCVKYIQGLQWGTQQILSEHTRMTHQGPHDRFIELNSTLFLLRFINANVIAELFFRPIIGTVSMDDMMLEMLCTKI
ssDAF-12 act: S. stercoralis DAF-12 activation, primary screen; AID 652126; actives 1% (n = 370,000); activation, % at 6.8 µM; HEK293 ssDAF-12/GRIP1 lit1-tk-luc reporter, luminescence; % of 3 µM dafachronic acid response;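 active = activation above the mean over all tested compounds plus 3 SD, cut at about 0.9% in these data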
SMARCA2 activ: increases SMARCA2 function in MMTV reporter cells; AID 652017; activation, % at 9.1 µM; MG213 cells, MMTV-luciferase reporter, dexamethasone, overnight; actives 1% (n = 370,000); in the data active = activation above about 7.8%
hcDAF-12 act: H. contortus DAF-12 activation, primary screen | HEK293 hcDAF-12 lit1-tk-luc reporter, luminescence; 0% DMSO, 100% Δ7-dafachronic acid | activation, % at 6.8 µM | actives 1.4% (n = 370,000) | AID 652067;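 active = activation above the mean of all tested compounds plus 3 SD, cut at about 5.5% in these data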
DAX1 inh-2: DAX1 (NR0B1) inhibition, primary screen | HEK293T StAR-luciferase reporter, SF-1/DAX-1 repression relief | inhibition, % at 6.8 µM | actives 1.1% (n = 370,000);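 active = inhibition above the mean over all tested compounds plus 3 SD, cut at about 3.6% in these data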;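 note: higher inhibition means more luminescence from relief of DAX-1 repression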
hgDAF12 agonist: hgDAF-12 agonism, primary luciferase screen. activation, % at 6.8 µM. actives 1.8% (n = 370,000). HEK293 GAL4-hgDAF12 UAS-luciferase reporter, agonist luminescence; normalized to butyrate control. AID 687014;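 active = activation above a cutoff set at the mean of all screened compounds plus 3 SD, cut at about 10% in these data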
Large screens that a line does not name were inactive. Rows were chosen to be rich in hits. Some 4.8% of all compounds tested hit in one or more screens of this group.

COc1ccc(C(=O)NCc2ccc(OCCN(C)C)cc2)cc1OC	hcDAF-12 act 5.6
O=C(N/N=C/c1cc(Br)ccc1O)c1cccc(N2CCCC2=O)c1	none
CC1CC(C)CN(CCCNC(=O)CN2C(=O)CSc3ccc(S(=O)(=O)N4CCCCC4)cc32)C1 (stereo not drawn)	DAX1 inh-2 3.6
Cc1ccc(-n2c(SCC(=O)Nc3ccc(S(=O)(=O)Nc4cc(C)nc(C)n4)cc3)nnc2-c2ccc(C(C)(C)C)cc2)cc1	none (no result: DAX1 inh-1)
COc1ccc(OC)c(S(=O)(=O)n2c(CN3CCOCC3)nc3ccccc32)c1	none (no result: DAX1 inh-1)
Cc1nc(NC(=O)c2ccccc2)nc2cc3c(cc12)OCO3	hgDAF12 agonist 12
COc1ccc(C(=O)Nc2ccc(NC(=O)c3ccccc3F)cn2)cc1	none
CC(C)N(c1nnc(N)s1)C(C)C	DAX1 inh-1 5.0
Cc1ccccc1/C=C1\OC(=O)c2ccccc21	none
Cn1c(=O)[nH]c(=O)c2c1nc(Br)n2CC(O)COc1ccccc1 (stereo not drawn)	SMARCA2 activ 7.9
C/C(=N/NC(=O)c1cnccn1)c1ccncc1	none
COc1ccc(OC)c2c1C(=O)c1ccccc1C2=O	none (no result: DAX1 inh-1)
COC(=O)c1cc2c(c3c4cc(C)ccc4n(C(=O)c4ccccc4)c13)C(=O)N(Cc1ccccc1)C2	none (no result: DAX1 inh-1)
O=C(NCc1cccnc1)c1ccc2sc([C@@H]3O[C@H](CO)[C@H](O)[C@H](O)[C@H]3O)nc2c1	ssDAF-12 act 0.9 (no result: DAX1 inh-1)
OC1CCN(Cc2cccc3ccccc23)CC1	DAX1 inh-1 5.0
O=C(Nc1cccc(F)c1)NC1CCCCC1	none
COC(=O)N1C[C@H](OC(=O)c2ccc(-c3ccccc3)cc2)[C@H]2C[C@@H]1c1ccccc1O2	none (no result: DAX1 inh-1)
C[C@@H]1CN([C@@H](C)CO)C(=O)CCCn2cc(nn2)CO[C@H]1CN(C)C(=O)Nc1ccccc1F	none (no result: DAX1 inh-1)
Cc1cc(OCC(C)CN2CCC(C(O)(c3ccccc3)c3ccccc3)CC2)ccc1Br (stereo not drawn)	none (no result: DAX1 inh-1)
COc1ccc(NC(=O)N2CCCCC2c2cccnc2)cc1 (stereo not drawn)	hcDAF-12 act 5.6, hgDAF12 agonist 11
C[C@H]1[C@@H](OC(=O)NCc2cccc(C(F)(F)F)c2)CC[C@@]23CCCN2C(=O)CCC[C@@H]13	none (no result: DAX1 inh-1, SMARCA2 activ, DAX1 inh-2)
CCc1ccc(-c2csc(-c3c[nH]c4ccccc34)n2)cc1	hcDAF-12 act 6.2
COc1ccc(C)cc1NC(=O)C1COc2ccccc2O1 (stereo not drawn)	DAX1 inh-2 4.2
Brc1ccc(OCc2nc3ccccc3[nH]2)cc1	hcDAF-12 act 6.0, hgDAF12 agonist 12.4
COc1ccc(C(CC(=O)c2ccc3c(c2)OCO3)C(=O)O)cc1OC (stereo not drawn)	ssDAF-12 act 4.0
COC(=O)C1CN(Cc2ccc(F)cc2)CCS(=O)(=O)N1Cc1cn(Cc2ccccc2)nn1 (stereo not drawn)	none (no result: DAX1 inh-1)
COc1cc(/C=C/C(=O)OC(C)C(=O)NC2CCCCC2C)cc(Cl)c1OC (stereo not drawn)	DAX1 inh-1 6.9
COC(=O)C1CN(C2CCCC2)CCS(=O)(=O)N1Cc1cn(Cc2ccc(C)cc2)nn1 (stereo not drawn)	none (no result: DAX1 inh-1)
O=C(NC1CCS(=O)(=O)C1)/C(=C/c1ccc(Cl)cc1)NC(=O)c1ccccc1 (stereo not drawn)	DAX1 inh-1 4.8
COC(=O)c1ccc(C2NC(C(=O)O)CS2)cc1 (stereo not drawn)	DAX1 inh-1 4.6
Cc1cc2c(c(=O)o1)[C@@]1(C(=O)N(C)c3cccc(Br)c31)C1=C(CCCC1=O)O2	none (no result: DAX1 inh-1)
O=C(c1ccc(F)cc1F)N(Cc1ccccn1)CC1CCCO1 (stereo not drawn)	none (no result: DAX1 inh-1)
C/C(=N\NC(=O)c1c(Cl)cnn1C)c1ccc(NC(=O)c2ccc(Br)o2)cc1	DAX1 inh-2 6.3
O=C(NC1CCCC1)c1ccccc1OCc1ccccc1	none
CCOc1ccc2oc(C(=O)Nc3ccc(N4CCOCC4)cc3)c(C)c2c1	none
Cc1cc2ccccc2n1CCNC(=O)c1cccs1	ssDAF-12 act 1.6
CC(COc1ccc(Cl)cc1)CN1CCC(C(O)(c2ccccc2)c2ccccc2)CC1 (stereo not drawn)	none (no result: DAX1 inh-1)
COc1ccccc1CNC(=O)NNC(=O)CCn1nc(C)c([N+](=O)[O-])c1C	none (no result: DAX1 inh-1)
Cc1cccnc1NC(=O)C1COc2ccccc2O1 (stereo not drawn)	ssDAF-12 act 1.4
COC(=O)C1CN(Cc2cn(Cc3ccc(C)cc3)nn2)CCS(=O)(=O)N1Cc1ccc(C)cc1 (stereo not drawn)	none (no result: DAX1 inh-1)
Cc1[nH]c2ccccc2c1CC(=O)Nc1ccc(Nc2cccnc2)c(-c2ccc(-c3ccccc3)cc2F)c1	none (no result: DAX1 inh-1)
NC(=O)c1ncn([C@@H]2O[C@H](C(=O)Nc3ccc(C(=O)N4CCCCC4)cc3)[C@@H](O)[C@H]2O)n1	none (no result: DAX1 inh-1)
Cc1ccc(-n2nc3ccc(N)cc3n2)cc1Cl	hcDAF-12 act 6.2
O=[N+]([O-])c1cccc(-c2nc(-c3ccccc3)no2)c1	none
COc1ccc(C(=O)OCCN(C)C2CN(Cc3cn(Cc4cccc(F)c4)nn3)S(=O)(=O)C2)cc1OC (stereo not drawn)	none (no result: DAX1 inh-1)
CCOC(=O)[C@H](Cc1ccccc1)NC(=O)[C@H]1C[C@@]2(N3CCCCC3)c3ccccc3N(C(=O)OC(C)(C)C)[C@H]2N1C(=O)OC(C)(C)C	none (no result: DAX1 inh-1)
CCCN1C(=O)C(NC(=O)c2ccncc2)(C(F)(F)F)C2=C1CC(C)(C)CC2=O (stereo not drawn)	ssDAF-12 act 0.9
CCOC(=O)N1CCN(C(=O)C[C@H]2C[C@@]3(C(=O)OC)C(=C[C@H](C(C)(C)C)O[C@@H]3C)N(Cc3ccco3)C2=O)CC1	none (no result: DAX1 inh-1)
CCCCCCCCN1C(=O)[C@@H](CC(=O)NCCc2ccccc2OC)C[C@@]2(C(=O)OC)C1=C[C@H](C(C)(C)C)O[C@@H]2C	none (no result: DAX1 inh-1)
CC(C)(C)NC(=O)c1ccccc1-c1nc2ccccc2s1	ssDAF-12 act 1.6
O=C(COC(=O)CCc1c[nH]c2ccccc12)Nc1ccc([N+](=O)[O-])cc1	DAX1 inh-1 5.2
COc1ccc2nc(SCC(=O)N3CC(=O)Nc4ccccc43)c(C#N)cc2c1	none
O=C(N/N=C/c1cc([N+](=O)[O-])ccc1Cl)c1cnccn1	DAX1 inh-1 5.1
Cc1cccc(C)c1N1CCN(CCn2c(=S)[nH]c3ccccc3c2=O)CC1	DAX1 inh-1 4.2
CC(C)=CC(=O)Nc1nc2ccc([N+](=O)[O-])cc2s1	hgDAF12 agonist 13.2
COc1ccc(C(=O)N2CCN(c3ccc([N+](=O)[O-])c(-n4nc(C)cc4C)c3)CC2)cc1	SMARCA2 activ 12
O=C(Nc1ccc(F)cc1F)c1ccc2c(c1)OCCO2	hgDAF12 agonist 13
CCCCN1C2CCCC1CC(NC(=O)c1ccccc1Cl)C2 (stereo not drawn)	DAX1 inh-1 4.7
Cc1ccc(OCC(=O)O/N=C(\N)c2cccc([N+](=O)[O-])c2)cc1C	hcDAF-12 act 6.0
O=C(O)c1ccc(/C=N/Nc2nnnn2-c2ccccc2)cc1	ssDAF-12 act 1.6
Cn1cccc1C(=O)N1CCN(S(=O)(=O)c2ccc(Cl)s2)CC1	none (no result: DAX1 inh-1)
CCCCCn1nc(C)c(/C=N/NC(=O)c2ccoc2C)c1C	DAX1 inh-2 3.6, hgDAF12 agonist 12.6
CCCCN1CCN(C(=O)c2ccc(CNC(=O)c3cccc(Br)c3)cc2)CC1	none (no result: DAX1 inh-1)
S=c1[nH]nc(-c2cc(-c3ccccc3)n[nH]2)n1N=Cc1c[nH]c2ccccc12	none (no result: DAX1 inh-1)
COCCCn1cnn2c(=O)c3ccccc3nc2c1=O	none (no result: DAX1 inh-1)
COC(=O)C1CN(Cc2ccc(Cl)cc2)CCS(=O)(=O)N1Cc1cn(Cc2ccccc2)nn1 (stereo not drawn)	none (no result: DAX1 inh-1)

Screening results: PubChem BioAssay, The Scripps Research Institute Molecular Screening Center
